# Calls of active or inactive are those of the source.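 How the source made its calls: active means clear inhibition of the enzyme's cutting of labeled DNA at one or more tested doses; inactive means response stays at baseline.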
# Biological target: Tyrosyl-DNA phosphodiesterase 1 (Homo sapiens) (UniProt Q9NUW8)
# Test: Gel-Based Assay for Inhibitors of Tyrosyl-DNA Phosphodiesterase (TDP1): Hit Validation
# Conditions: Recombinant TDP1, 32P-DNA substrate cleavage, gel densitometry
# From the text: Assay Overview: Human tyrosyl-DNA phosphodiesterase I (Tdp1) is a rational anticancer target because this enzyme is involved in the repair of DNA lesions created by the trapping of human DNA topoisomerase I (Top1) following treatment by anticancer agents such as camptothecins. Recombinant Tdp1 was expressed and purified from E. coli in the laboratory (Anthony et al, Nucleic Acids Research, 2007, Vol. 35, 4474-4484). See below for assay protocol. This is assay was used to validate select hits from the related primary AlphaScreen assay (AID: 485290) NIH Molecular Libraries Probe Production Network [MLPCN] NIH Chemical Genomics Center [NCGC] Assay Provider: Yves Pommier and Christophe Marchand, National Cancer Institute
# 5'-32P-labeled DNA substrate (1 nmol/L; N14Y; 5'-[…]-pY-3') was incubated with 0.2 nmol/L recombinant Tdp1 in the absence or presence of inhibitor for 15 min at room temperature in an assay buffer containing 1X PBS, pH 7.4, 80 mmol/L KCl and 0.01% Tween-20. Reactions were terminated by the addition of 1 volume of gel loading buffer [99.5% (v/v) formamide, 5 mmol/L EDTA, 0.01% (w/v) xylene cyanol, and 0.01% (w/v) bromophenol blue]. Samples were subjected to a 16% denaturing PAGE and gels were exposed after drying to a PhosphorImager screen (GE Healthcare). […]
# Sequence of Tyrosyl-DNA phosphodiesterase 1 (Homo sapiens) (Q9NUW8 whole entry, looked up): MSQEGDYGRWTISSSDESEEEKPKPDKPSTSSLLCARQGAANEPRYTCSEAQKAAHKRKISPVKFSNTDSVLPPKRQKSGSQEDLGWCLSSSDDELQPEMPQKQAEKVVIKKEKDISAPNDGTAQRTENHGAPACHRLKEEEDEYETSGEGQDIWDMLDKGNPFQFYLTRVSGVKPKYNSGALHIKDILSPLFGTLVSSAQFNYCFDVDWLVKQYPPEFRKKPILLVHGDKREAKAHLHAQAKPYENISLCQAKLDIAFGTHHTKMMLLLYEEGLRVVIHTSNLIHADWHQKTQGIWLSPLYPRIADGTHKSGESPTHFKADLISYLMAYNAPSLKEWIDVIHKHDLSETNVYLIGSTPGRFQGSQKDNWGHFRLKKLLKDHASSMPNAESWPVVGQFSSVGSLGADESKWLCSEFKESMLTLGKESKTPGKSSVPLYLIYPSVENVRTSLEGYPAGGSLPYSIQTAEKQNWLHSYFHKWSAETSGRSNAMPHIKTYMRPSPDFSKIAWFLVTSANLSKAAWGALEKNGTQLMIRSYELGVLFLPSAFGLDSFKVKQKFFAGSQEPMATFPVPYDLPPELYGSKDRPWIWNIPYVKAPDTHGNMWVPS
SMILES,outcome,Potency
O=c1c2ccccc2nc2sc(Nc3ccc(F)cc3)nn12,inactive,–
O=c1c2ccccc2nc2sc(Nc3cccc(Cl)c3)nn12,–,7.4 µM (active)

# Reference: PubChem BioAssay AID504474 (National Center for Advancing Translational Sciences (NCATS), 2011)
